Drawing on PubChem BioAssay AID720566 (Broad Institute, 2013), this text covers outcome for 12 compounds.

SMILES strings stand for the structures. Results with a measured potency or affinity are listed apart. Activity calls are given as the source filed them.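 Rule for the calls: active = in all runs, an absorbance decrease of 25% or more of the average positive control decrease; inconclusive = runs conflict, with both active and inactive results; inactive = all runs inactive, opposite-direction effects included.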

This assay addresses Protein disulfide-isomerase A6 (Homo sapiens) (UniProt Q15084). As to the kind of experiment: inhibitors of ERp5-mediated insulin aggregation, dose response, biochemical, turbidity, absorbance 650 nm, cherry-picked samples (AID 720566).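 Note: negative values mean less insulin aggregation so ERp5 inhibition.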 Conditions: Recombinant ERp5 insulin aggregation; series mostly up to 35 µM.

Sequence of Protein disulfide-isomerase A6 (Homo sapiens) (Q15084 whole entry, looked up): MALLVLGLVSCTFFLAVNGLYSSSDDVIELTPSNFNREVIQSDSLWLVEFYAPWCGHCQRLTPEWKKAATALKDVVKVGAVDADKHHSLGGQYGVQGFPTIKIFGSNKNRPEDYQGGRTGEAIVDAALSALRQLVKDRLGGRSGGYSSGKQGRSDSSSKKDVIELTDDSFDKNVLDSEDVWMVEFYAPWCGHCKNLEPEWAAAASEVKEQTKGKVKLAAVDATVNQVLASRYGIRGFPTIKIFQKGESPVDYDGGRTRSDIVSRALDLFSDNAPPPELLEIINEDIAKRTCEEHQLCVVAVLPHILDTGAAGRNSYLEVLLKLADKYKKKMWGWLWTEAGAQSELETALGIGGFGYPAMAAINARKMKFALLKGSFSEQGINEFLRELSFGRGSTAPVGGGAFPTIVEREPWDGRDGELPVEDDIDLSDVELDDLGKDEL

On to `COc1ccc(S(=O)(=O)Nc2ccc3c(c2)CC(=O)N([C@H](C)CO)C[C@H](C)[C@H](CN(C)C(=O)Nc2ccccc2)O3)cc1`, for which the result was inactive.
As for `C[C@@H]1CN([C@H](C)CO)C(=O)c2cccc(NC(=O)Nc3cccc4ccccc34)c2O[C@H]1CN(C)C(=O)Nc1ccc(C(F)(F)F)cc1`, the result was inactive.
Turning to `C[C@@H]1CN([C@@H](C)CO)C(=O)c2cc(-c3cccc(C#N)c3)cnc2O[C@H]1CN(C)Cc1cncnc1`, the outcome was inactive.
As to `CC(C)CC#Cc1ccc2c(c1)O[C@@H](CN(C)C(=O)c1ccccn1)[C@@H](C)CN([C@@H](C)CO)S2(=O)=O`, the outcome was inactive.
For the compound `COc1ccc2c3c([nH]c2c1)[C@H](CO)N(Cc1ccccc1Cl)CC31CN(C(=O)C2CC2)C1`, the result was inactive.
For the compound `Cc1cccc(Oc2ccc(NS(=O)(=O)c3ccc(C)c(C(=O)O)c3)cc2)c1`, the outcome was inactive.
To `C[C@H](CO)N1C[C@H](C)[C@H](CN(C)Cc2cncnc2)Oc2ncc(-c3cccc(C#N)c3)cc2C1=O` belongs “inactive”; to `CCCNC(=O)[C@H]1[C@H](CO)[C@H]2Cn3c(ccc(/C=C/c4ccccc4)c3=O)[C@@H]1N2C(C)=O`, “inactive”; to `CCC(=O)N(C)C[C@H]1Oc2cc(-c3ccc(C#N)cc3)ccc2S(=O)(=O)N([C@@H](C)CO)C[C@@H]1C`, “inactive”.
In the case of `CCN(CC)S(=O)(=O)c1cc(NC(=O)c2ccc(-n3cncn3)c([N+](=O)[O-])c2)ccc1C`, the outcome was inactive.
To `Cc1ccc(S(=O)(=O)C=CS(=O)(=O)c2ccc(C)cc2)cc1` belongs “inactive”; to `CC(=O)Nc1ccc2c(c1)C(=O)N(C)[C@@H]1CC[C@@H](CC(=O)NCC3CC3)O[C@H]1CO2`, “inactive”.
